Assay outcomes deposited in PubChem BioAssay by National Center for Advancing Translational Sciences (NCATS).
In the library only some 21% were active in any assay of this set; here they are far more common.
TDP1 cell CPT = growth inhibition of DT40 Tdp1-/-;hTDP1 cells with camptothecin (screen for TDP1 inhibitors) | Potency, µM (top dose mostly 46.2 µM), inactives show at the highest dose activity change, negative = growth inhibition, hits mostly inhibitors | chicken DT40 Tdp1-/-;hTDP1 cells + 20 nM CPT, ATP luminescence, 48 h | actives 12% (n = 420,000) | AID 686979; note: potency is the fitted concentration of half-maximal effect; nearly all actives have a fitted effect of over 55% in size
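Cell growth measured by CellTiter-Glo luminescence after a minimum 48 h, 37 C compound exposure with 20 nM CPT in Tdp1-knockout DT40 cells stably expressing hTDP1, seeded 400/well; qHTS titration format.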
VP16 counter = counter-screen for ROR gamma inhibitors: Gal4-VP16 reporter; Drosophila S2 Gal4-VP16 UAS-luciferase, luminescence, 20 h; Potency, µM (top dose mostly 53.6 µM), without a hit: at the highest dose activity, negative = inhibition, most hits filed as inhibitors; actives 3.5% (n = 310,000);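 note: Gal4-VP16 expression switched on by copper sulfate through the metallothionein promoter; potency is the fitted concentration of half-maximal effect; nearly all actives have a fitted effect of over 50% in size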
RORg inh = blocks mouse ROR gamma transcriptional activity; Potency, µM (top dose mostly 53.6 µM), without a hit: at the top dose activity change, negative = inhibition, hits mostly inhibitors; P51450; Drosophila S2 Gal4-RORgamma UAS-luciferase reporter, 20 h; AID 2551; actives 5.4% (n = 310,000); note: potency is the fitted concentration of half-maximal effect; nearly all actives have a fitted effect of over 60% in size
Target sequence (P51450 whole entry, looked up, the tested form may be a part): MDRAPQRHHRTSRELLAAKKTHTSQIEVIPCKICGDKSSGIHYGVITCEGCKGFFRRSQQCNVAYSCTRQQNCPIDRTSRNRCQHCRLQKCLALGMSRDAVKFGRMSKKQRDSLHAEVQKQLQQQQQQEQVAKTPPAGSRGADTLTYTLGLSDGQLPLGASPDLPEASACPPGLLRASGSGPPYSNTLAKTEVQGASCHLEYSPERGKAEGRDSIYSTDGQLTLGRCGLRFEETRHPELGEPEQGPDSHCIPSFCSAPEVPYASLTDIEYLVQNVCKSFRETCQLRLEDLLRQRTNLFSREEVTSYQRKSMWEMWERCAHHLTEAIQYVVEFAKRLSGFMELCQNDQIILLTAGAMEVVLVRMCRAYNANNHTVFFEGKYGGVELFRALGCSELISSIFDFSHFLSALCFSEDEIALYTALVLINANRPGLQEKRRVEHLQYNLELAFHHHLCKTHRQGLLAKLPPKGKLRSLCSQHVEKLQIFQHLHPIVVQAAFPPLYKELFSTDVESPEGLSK
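Stably transfected Drosophila Schneider cells are the test system, with ROR gamma fused to Gal4 and luciferase under UAS control; luminescence is read after 20 hr of 700 uM copper sulfate induction at ambient temperature.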
IL1B secr inh = inflammasome signaling inhibition, IL-1 beta readout | THP-1 LPS/ATP IL-1B secretion, AlphaLISA, 16 h; active compounds read low | activity change, % at 57.5 µM | actives 4.7% (n = 360,000); in the data active = activity change below about -50%; inconclusive = mostly about -30% to -49%
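THP-1 cells pretreated 1 hr with compounds (up to 57.5 uM final), then stimulated with LPS (250 ng/mL final) plus ATP (1.25 mM final); secreted IL-1B measured by AlphaLISA after 16 hr, decreased signal indicating inhibition.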
TDP1 cell noCPT = qHTS for Inhibitors of human tyrosyl-DNA phosphodiesterase 1 (TDP1): qHTS in cells in absence of CPT. Potency, µM (doses to about 46.2 µM), inactives show at the highest dose activity change, negative = growth inhibition, hits mostly inhibitors. DT40 Tdp1-/- hTDP1 cells, no CPT, ATP luminescence, 48 h. actives 15% (n = 420,000); note: potency is the fitted concentration of half-maximal effect; nearly all actives have a fitted effect of over 55% in size
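Seeded 400 DT40-hTDP1 cells/well (vehicle DMSO, no 20 nM CPT); pinned compounds; ≥48 hr at 37 °C; CellTiter-Glo luminescence as viability measure.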
ELG1 DNA repair = ELG1-dependent DNA repair inhibition. HEK293T ELG1-luciferase reporter, luminescence, 16 h; DNA damage induced by 5-fluorouridine. Potency, µM (doses to about 46.1 µM), for the others: at the top dose activity change, negative = inhibition, usual class: inhibitors. actives 2.3% (n = 330,000); note: potency is the fitted concentration of half-maximal effect; nearly all actives have a fitted effect of over 55% in size
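Reporter activity after DNA damage by 5-fluorouridine is monitored. Compound-treated cells incubate 16 hr at 37 °C, then ONE-Glo is added for 30 min before luminescence reading.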
* hit, by the source's call; ? = inconclusive; / = not tested or not shown; [ ] = dose if it differs, or a comment. Unless noted, calls come from the whole dose curve; as a rule, active = well fitted curve in the direction sought with a large enough effect; inconclusive = small, poorly fitted or top-dose-only effect, or another doubt; inactive = no such curve, though single readings can be large; an effect the other way counts as inactive or inconclusive. % is set by controls: 0 for no effect and ±100 for the full control effect.

SMILES | TDP1 cell CPT | VP16 counter | RORg inh | IL1B secr inh | TDP1 cell noCPT | ELG1 DNA repair
O=C(O)CNC(=O)C1(NC(=O)OCc2ccccc2)CCCC1 | ? | / | / | 6.6 | -3.1% | /
O=C(NCC(F)(F)F)c1[nH]c(C(F)(F)F)nc1-c1ccccc1 | 2.6% | / | / | -7.9 | -6.0% | /
C/C(=N/N=C1\SCC(=O)N1c1ccccc1)c1ccc(C)cc1 | -4.6% | -3.8% | 24.3% | / | -18.7% | 0.1%
C/C(=N\NC(=O)c1cc(-c2ccc(C)s2)nc2ccccc12)c1cccnc1 | 11.6µM* | ? | ? | -53.4* | ? | 11.0%
COCCn1c(=O)c(-c2cccc(C#N)c2)nc2cnc(N(C)C)nc21 | 6.4% | -2.1% | -5.3% | / | -0.7% | /
COc1ccc(C(Cl)=C(c2ccc(OC)cc2)c2ccc(OC)cc2)cc1 | ? | 0.4% | 24.3% | -8.0 | ? | 0.9%
COc1ccc(-c2ccc([C@H]3[C@H]4C=CC[C@@H](C)[C@@H]4C(=O)N3Cc3ccccc3)c(F)c2)cc1 | ? | -10.9% | 16.4% | -2.9 | 20.6µM* | -3.9%
Cc1cc2oc3cc(NCCC4CCCN4C)ccc3c(=O)c2cc1C (stereo not drawn) | 8.2µM* | / | / | -85.3* | 5.8µM* | /
COC1=C(c2ccccc2)C(=O)c2ccccc2C1=O | 23.1µM* | -17.7% | -15.6% | -168.8* | 16.4µM* | -10.9%
O=C(Nc1ccc(F)c([N+](=O)[O-])c1)C(=O)c1c(O)[nH]c2ccccc12 | 18.4µM* | -6.4% | 4.3% | 0.5 | 13µM* | 7.4%
O=C(Cn1nc(-c2ccccc2)c2ccccc2c1=O)Nc1cccc(O)c1 | 0.0% | -3.1% | 14.8% | -52.2* | -22.9% | 0.4%
COc1ccc(Cl)cc1Nc1cc(C)nc2ncnn12 | 2.5% | / | / | 51.3 | -21.7% | /
Cc1csc(NC(=O)c2ccc(Br)s2)n1 | ? | ? | 10µM* | -16.6 | ? | ?
Cc1ccc(-c2csc(NC(=O)C3=COCCO3)n2)cc1 | ? | ? | 9.7% | -0.9 | ? | ?
COc1ncnc2c1ncn2CCCNCc1ccc2c(c1)OCO2 | -13.6% | / | / | 2.0 | -0.7% | /
COc1ccc(C(CCNC(C)c2ccccc2)c2ccc(F)cc2)cc1 (stereo not drawn) | 7.31µM* | ? | -11.8% | -50.2* | 7.31µM* | 10.8%
COc1cc(C)nc(NCc2ccccc2)n1 | ? | 0.5% | -11.4% | 18.1 | ? | ?
COC(=O)c1c(-c2cccs2)csc1NC(=O)COc1ccc(C(C)C)cc1 | ? | / | / | / | 20.6µM* | /
CCCCN(C=O)c1c(CC)nc2c(OCc3ccc(S(C)(=O)=O)cc3)cccn12 | -23.8% | / | / | -11.7 | ? | /
CCOC(=O)C(CC)Sc1nnc(COc2ccc(C)cc2)n1-c1ccccc1 (stereo not drawn) | 20.6µM* | -5.6% | 13.2% | 0.5 | ? | ?
CCOC(=O)c1cccc(NC(=O)CCc2c(C)nc3c4cccnc4nn3c2C)c1 | ? | / | / | / | -27.1% | /
Cc1ccc(C(=Cc2ccc([N+](=O)[O-])cc2)C(=O)O)cc1 | ? | / | / | 23.9 | 11.9% | /
COc1ccc(-n2c(=O)c3c4c(sc3n(CC(=O)C(C)(C)C)c2=O)CCCC4)c(OC)c1 | 14.6µM* | / | / | / | ? | /
COc1ccc(OC)c(CNC(=O)CCCn2ccc3cc(S(=O)(=O)N4CCCC4)ccc32)c1 | 14.6µM* | 14.0% | 26.6% | 2.1 | ? | -7.3%
Cc1ccc2[nH]c3c(c2c1)CCc1cn[nH]c1-3 | ? | ? | 3.3% | -13.0 | 23.1µM* | 14.0%
COc1ccc(OC)c(NC(=O)CN(C)S(=O)(=O)c2ccc3[nH]c4c(c3c2)CCCC4)c1 | 18.4µM* | / | / | / | 20.6µM* | /
Cc1ccc(C(=O)NCC#N)cc1 | ? | -3.7% | -13.0% | -14.8 | ? | -1.4%
